# PubChem BioAssay AID2205 (University of Pittsburgh Molecular Library Screening Center, 2009)
# The whole screen tested about 200,000 compounds, of which about 1,600 (0.8%) were called active.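 How the source made its calls: active means plate Z-score above 3 for both tubulin-high and condensed-nucleus cell shares, with cell loss under 80%, at 10 µM; inactive means the rest, inconclusive results apart.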 The list comes from a sample in which actives are over-represented; it also holds similar structures and randomly drawn compounds.
# Assay: microtubule stabilizers in HeLa cells, primary screen, imaging, high-content imaging (AID 2205);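 on % tubulin-high responders: anti alpha tubulin signal scored within the nucleus-defined area of each cell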;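 on toxicity: 0% = mean cell density of plate MIN control wells and 100% = no cells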
# Conditions: HeLa tubulin immunostaining HCS, 24 h, at 10 µM; % Hoechst-high responders: measured here: nuclear condensation Hoechst responders, stronger effect = higher value, share of cells brighter than vehicle mean+2SD; % tubulin-high responders: stronger effect = higher value, share of cells brighter than vehicle mean+2SD; toxicity: measured here: cytotoxicity by cell density
Structure (SMILES),% Hoechst-high responders [%],% tubulin-high responders,toxicity [%]
COc1ccccc1C(c1nnnn1CC1CCCO1)N1CCN(c2ccccc2)CC1 (centres undefined),1.03,3.39% (inactive),0.528
CCCOC(=O)c1[nH]c2c(c1C)C(=O)CC(c1cccs1)C2 (centres undefined),49.4,25.2% (active),48.6
COc1cccc(CN(C)CC(=O)Nc2sc3c(c2C#N)CCC3)c1,1.26,3.67% (inactive),4.57
CCOC(=O)c1cnc2ccc(F)cc2c1Nc1ccc2c(c1)OCCO2,3.26,2.38% (inactive),9.58
C/C(CCC(=O)OC[C@H]1O[C@H](C#Cc2ccccc2)C=C[C@@H]1Oc1ccc(C)cc1)=N\OC[C@@H](O)[C@H]1O[C@@H]2OC(C)(C)O[C@@H]2[C@H]1O,2.47,2.74% (inactive),9.27
COC(=O)CNC(=O)c1ccccc1F,1.58,0.975% (inactive),9.24
CCN(CC)c1ccc(NC(=O)c2ccc(Cl)nc2)cc1,27,43% (active),38.6
O=C(N/N=C/c1ccc(OCC2COCCO2)cc1)c1ccc(Br)cc1 (centres undefined),1.72,2.47% (inactive),8.95
CC1=C(C(=O)OCc2ccccc2)C(c2ccco2)n2ncnc2N1 (centres undefined),2.47,2.96% (inactive),10.1
CC(/C=N/NC(=O)c1ccncc1)=C\c1ccco1,2.03,3.19% (inactive),5.26
CCOc1cccc(-n2nnnc2-c2ccc(OC)cc2)c1,43.4,37.6% (active),41.8
Cc1ccccc1-c1nc(C#N)c(NCc2ccco2)o1,2.06,1.4% (inactive),7.65
CC1CCc2c(sc3nc4n(c(=O)c23)CCS4)C1 (centres undefined),1.5,1.55% (inactive),8.83
Cn1cnnc1SCC(=O)Nc1ccc(N2CCOCC2)cc1,3.45,1.73% (inactive),7.15
O=[N+]([O-])c1ccc(C=Nc2ccc(Cl)cc2Cl)s1,9.57,11.5% (active),16
COC(=O)c1ccc(CN2CCN(CCCc3ccccc3)C(CCO)C2)cc1 (centres undefined),1.96,3.41% (inactive),10.2
Cc1c(/C=N\NC(=O)c2cc3ccccc3o2)c2ccccc2n1C,21.2,38.7% (active),75.1
COc1ccccc1NC1=NC2(CCCC2)N=C(N)N1,1.77,2.5% (inactive),14.7
C=CCSC1=C(C#N)C(c2cc(Br)c(O)c(OC)c2)CC(=O)N1 (centres undefined),5.45,1.66% (inactive),9.07
Cc1nnc(NC(=O)CSc2nccn2-c2cccc(C)c2C)s1,21,19.7% (active),64.4
Cc1ccsc1C(=O)N/N=C/c1ccc([N+](=O)[O-])cc1,2.36,3.58% (inactive),0.132
O=C(N/N=C/c1coc2ccccc2c1=O)c1cc2ccccc2o1,2.07,3.76% (inactive),5.72
O=[N+]([O-])c1ccc(Sc2n[nH]c(-c3ccco3)n2)nc1,1.75,2.25% (inactive),7.26
Cc1ccc(S(=O)(=O)NC(=O)N2CCCC(C)(C)C2)cc1,0.922,1.38% (inactive),2.22
Cc1nn(-c2ccccc2)c(-n2cccc2)c1C(=O)O,3.22,2.89% (inactive),10.5
CCOc1cccc(/C=C/c2ccc3ccccc3n2)c1OC(C)=O,3.95,5.51% (inactive),3.2
COC(=O)c1ccccc1NS(=O)(=O)c1ccc2[nH]c(=O)[nH]c2c1,5.36,4.9% (inactive),0.144

Structure (SMILES),% Hoechst-high responders [%],% tubulin-high responders,toxicity [%]
CSc1ncccc1C(=O)N1CCCC(CCC(=O)NCc2ccccc2F)C1 (centres undefined),1.74,2.45% (inactive),3.21
CCOc1ccc(NS(=O)(=O)c2ccc(C)c(C(N)=O)c2)cc1,2.61,1.97% (inactive),4.14
CCCCOc1ccc(NC(=O)[C@@H]2CCCN2C(=O)C2CCN(S(=O)(=O)c3ccc(C)cc3)CC2)cc1,12,23.9% (active),63.4
CN1CCN(C(=O)/C(=C\c2ccc3c(c2)OCO3)NC(=O)c2cccs2)CC1,1.07,1.67% (inactive),6.65
CCN(CC)S(=O)(=O)c1ccc(N(C)CCc2ccc(OC)c(OC)c2)nc1,1.73,5.42% (inactive),7.66
C=C(C)COc1ccc(-c2n[nH]c(C)c2-c2ccccc2)c(O)c1,2.28,3.77% (inactive),27.6
Cc1cccc(CSc2nnc(NC(=O)CSc3nnc(C)s3)s2)c1,1.18,2.97% (inactive),12.2
CC(=O)Nc1ccc(S(=O)(=O)NC2(C(F)(F)F)C(=O)NC(C)=C2C#N)cc1 (centres undefined),0.651,0.947% (inactive),1.71
COC(=O)c1ccc(NCC(=O)N2CCCCCC2)cc1,2.09,3.14% (inactive),2.78
CCOC(=O)N/N=C/c1cn(Cc2ccccc2Cl)c2ccccc12,1.41,1.99% (inactive),3.67
O=c1[nH]c(N2CCN(Cc3ccc4c(c3)OCO4)CC2)nc2c1CCCC2,3.51,5.89% (inactive),3.65
O=S(=O)(c1ccc(F)cc1)N1CCN(C(=S)NCc2ccco2)CC1,3.02,4.87% (inactive),5.01
CCOc1cc(/C=C(\C#N)c2nc(-c3cccs3)c(NC(C)=O)s2)ccc1O,49.3,16.7% (active),32.4
CCOC(=O)c1c(C)[nH]c(C(=O)COc2ccc3c(c2)OCO3)c1C,3.29,2.42% (inactive),11.4
CN1C(=O)/C(=C\c2ccc(-c3ccccc3)o2)SC1=S,1.77,6.05% (inactive),4.81
OCC1(CCOc2ccccc2)CCN(Cc2cn[nH]c2-c2ccccc2)CC1,2.29,2.29% (inactive),7.78
CCOC(=O)N1CCN(S(=O)(=O)c2ccc(C(=O)Nc3ccc(F)cc3F)cc2)CC1,35.2,29.1% (active),67.6
CC(C)OCCCNC(=O)c1cc(Sc2ccc(F)cc2)nc2ccccc12,1.81,1.25% (inactive),6.52
Cc1cc(-c2csc(N)n2)c(C)n1Cc1ccccc1,3.06,0.459% (inactive),7.95
COc1ccc2nc(Nc3nc4ccc(NC(C)=O)cc4s3)sc2c1,3.35,5.83% (inactive),4.23
CCOc1[nH]n(-c2ccc(Cl)cc2)c(=O)c1C=Nc1ccc(O)cc1,12.9,33.2% (active),43.1
COc1ccc(-c2csc(Nc3ccc(O)cc3)n2)cc1,4.55,6.13% (inactive),2.94
Cc1ccc(Nc2ccccc2N)cc1,19,25.1% (active),21.1
O=C(CSc1ccc2nnc(-c3ccccc3)n2n1)N1CCCc2ccccc21,4.1,2.62% (inactive),12.3
CCOC(=O)C1=C(C)Nc2nc3ccccc3n2C1c1cccs1 (centres undefined),2.61,1.67% (inactive),7.26
CC(C)n1c(=O)[nH]c2cc(C(=O)Nc3ccccc3)ccc21,0.954,1.61% (inactive),1.51
